# Assay results taken from PubChem BioAssay.
# Activity calls are given as the source filed them.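 Rule for the calls, unless noted: active = inhibition over a set limit, the all-compound mean plus 3 SD, in both replicate runs; inconclusive = over that limit in just one replicate run; inactive = at or under that limit in both runs.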
# Assay: inhibitors of the yeast RAM network, pilot screen, dse1pr::URA3 reporter, 5-FOA selection (AID 869);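 note: 0% = DMSO wells with no growth and 100% = 10 µM 1-NA-PP1 with full growth; RAM network block rescues cells from 5-FOA so hits raise OD615 growth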
# Details: S. cerevisiae dse1pr::URA3 5-FOA growth, OD615, 2 d; at 10 µM; active compounds read high; strain carries analog-sensitive mutant Cbk1 kinase
row,SMILES,inhibition
1,Cc1nnc2n(-c3ccc(Cl)cc3)c(=O)c3c4c(sc3n12)CN(C)CC4,0.945% (inactive)
2,O=c1oc2c3c4c(cc2s1)CCCN4CCC3,1.76% (inactive)
3,Cc1cc(C)n2nc(SCc3nc4ccccc4[nH]3)nc2n1,1.77% (inactive)
4,Cc1cc(C)cc(N(CC(=O)Nc2cccc(C)n2)S(=O)(=O)c2c(C)noc2C)c1,0.94% (inactive)
5,COc1cccc(C2C3=C(N=C4SCC(=O)N42)c2ccccc2CC3)c1OC (stereo not given),0.915% (inactive)
6,O=C(Cn1nc(Cc2ccncc2)c2ccccc2c1=O)N1CCN(C(=O)c2ccco2)CC1,1.01% (inactive)
7,O=C(Nc1c(C(=O)NCc2ccco2)cnn1-c1ccccc1)c1ccc(F)cc1,-0.12% (inactive)
8,Cc1nc2ccc(S(=O)(=O)NC(C(=O)Nc3nccs3)C(C)C)cc2s1 (stereo not given),1.99% (inactive)
9,Cn1nnnc1SCC(=O)N1CCN(c2ccccc2)CC1,0.735% (inactive)
10,COc1cc2c(cc1OC)-c1nnc(C)n1C1(CCCC1)C2,1.1% (inactive)
11,CS(=O)(=O)N(Cc1ccco1)CC(O)Cn1c2ccccc2c2ccccc21 (stereo not given),1.9% (inactive)
12,COc1cccc(C2=NOC(C(=O)N3CCc4ccccc4C3)C2)c1 (stereo not given),-0.045% (inactive)
13,O=C(CC1Oc2ccccc2NC1=O)NCCCN1CCOCC1 (stereo not given),1.94% (inactive)
14,CCOC(=O)N1CCN(C(=O)c2ccc(CS(=O)(=O)c3c(Cl)cccc3Cl)o2)CC1,0.365% (inactive)
15,CCn1cc(SCC(=O)Nc2cc(C)on2)c2ccccc21,1.87% (inactive)
16,COc1ccccc1N1CCN(C(=O)N2CCOCC2)CC1,1.06% (inactive)
17,O=C(CSc1nnc2ccccn12)c1ccccc1,1.23% (inactive)
18,CCOc1ccc(N(CC(=O)OC)S(=O)(=O)c2ccc(OC)c(OC)c2)cc1,0.39% (inactive)
19,CCCCSc1nc(CCC)cc(=O)[nH]1,0.635% (inactive)
20,O=C(CN1CCN(Cc2ccccc2F)C1=O)NCc1cccnc1,0.605% (inactive)

row,SMILES,inhibition
1,COc1ccc(OC)c(C(=O)c2ccc(C(=O)O)cc2)c1,1.67% (inactive)
2,Cc1ccc(C)n1-n1c(C)nc2sc(-c3ccccc3)cc2c1=O,0.52% (inactive)
3,CCn1c(C(=O)N2CCC(C(=O)N3CCN(c4ccccn4)CC3)CC2)cc2sccc21,0.93% (inactive)
4,C=CCSc1nc(N)c2c(C)c(C)sc2n1,0.34% (inactive)
5,COc1ccc(OCCSc2nc3ccccc3n2CC(=O)O)cc1,0.61% (inactive)
6,Cc1nnc(SCC(=O)NCc2ccccc2)s1,0.99% (inactive)
7,Clc1ccc(SCCCCn2ccnc2)cc1,0.96% (inactive)
8,CC1(C)Oc2ccc3ccc(=O)oc3c2C(N2CCCCC2)C1O (stereo not given),1.49% (inactive)
9,CSCCC(N=CC1=C(O)CC(C)(C)CC1=O)C(=O)O (stereo not given),0.65% (inactive)
10,COc1ccc(C)cc1NC(=O)C1CCN(S(=O)(=O)c2cccc3cccnc23)CC1,1.77% (inactive)
11,CCOc1ccc(-c2nnc(SCC(=O)N3CCN(c4ccccc4)CC3)o2)cc1,2.71% (inactive)
12,CCCOc1ccc2ccccc2c1/C=N/n1cnnc1,-0.575% (inactive)
13,O=C(Cn1cc2c(n1)CCCCC2)N1CCc2ccccc21,2.15% (inactive)
14,CCn1cc(C(=O)N2CCOCC2)c(=O)c2cc(S(=O)(=O)N(C)C3CCCCC3)ccc21,0.85% (inactive)
15,COCCn1c(SCC(=O)Nc2ccc3c(c2)OCCO3)nc2c(c1=O)SC(C)C2 (stereo not given),1.71% (inactive)
16,CC(C)CCN(C)C1CCN(S(=O)(=O)c2ccc(F)cc2)CC1,0.875% (inactive)
17,COc1ccccc1-n1c(=O)[nH]c2c(C(N)=O)nc(-c3cccnc3)nc21,2.47% (inactive)
18,Cn1c(/C=N/n2cnnc2)nc2ccccc21,0.41% (inactive)
19,CN1CCN(CCCNC(=O)Cn2ncc3c4ccccc4n(C)c3c2=O)CC1,3.37% (inactive)
20,CCOc1ccc(N(CC(=O)NCc2ccco2)S(=O)(=O)c2ccc(OC)c(OC)c2)cc1,2.28% (inactive)

# Assay: RAM signaling pathway blockade in yeast – S. cerevisiae, Pdr1DBD-CYC8 efflux-inhibited sensitized strain, primary screen (AID 1298;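 active = RAM network inhibition above 8.4% in each of two replicates, 3 SD over the compound average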;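 note: 0% = DMSO untreated cells without growth and 100% = 10 µM 1-NA-PP1 full growth; higher means more yeast growth rescued from 5-FOA killing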)
# Details: S. cerevisiae cbk1-as DSE1-URA3 strain, 5-FOA growth OD615, 2 d; at 50 µM; active compounds read high
row,SMILES,RAM network inhibition
1,Cc1nnc2n(-c3ccc(Cl)cc3)c(=O)c3c4c(sc3n12)CN(C)CC4,2.13% (inactive)
2,O=c1oc2c3c4c(cc2s1)CCCN4CCC3,6.79% (inactive)
3,Cc1cc(C)n2nc(SCc3nc4ccccc4[nH]3)nc2n1,1.24% (inactive)
4,Cc1cc(C)cc(N(CC(=O)Nc2cccc(C)n2)S(=O)(=O)c2c(C)noc2C)c1,5.69% (inactive)
5,COc1cccc(C2C3=C(N=C4SCC(=O)N42)c2ccccc2CC3)c1OC (stereo not given),5.99% (inactive)
6,O=C(Cn1nc(Cc2ccncc2)c2ccccc2c1=O)N1CCN(C(=O)c2ccco2)CC1,5.75% (inactive)
7,O=C(Nc1c(C(=O)NCc2ccco2)cnn1-c1ccccc1)c1ccc(F)cc1,0.53% (inactive)
8,Cc1nc2ccc(S(=O)(=O)NC(C(=O)Nc3nccs3)C(C)C)cc2s1 (stereo not given),1.91% (inactive)
9,Cn1nnnc1SCC(=O)N1CCN(c2ccccc2)CC1,1.14% (inactive)
10,COc1cc2c(cc1OC)-c1nnc(C)n1C1(CCCC1)C2,2.81% (inactive)
11,CS(=O)(=O)N(Cc1ccco1)CC(O)Cn1c2ccccc2c2ccccc21 (stereo not given),1.64% (inactive)
12,COc1cccc(C2=NOC(C(=O)N3CCc4ccccc4C3)C2)c1 (stereo not given),-2.13% (inactive)
13,O=C(CC1Oc2ccccc2NC1=O)NCCCN1CCOCC1 (stereo not given),0.57% (inactive)
14,CCOC(=O)N1CCN(C(=O)c2ccc(CS(=O)(=O)c3c(Cl)cccc3Cl)o2)CC1,1.21% (inactive)
15,CCn1cc(SCC(=O)Nc2cc(C)on2)c2ccccc21,2.85% (inactive)
16,COc1ccccc1N1CCN(C(=O)N2CCOCC2)CC1,0.62% (inactive)
17,O=C(CSc1nnc2ccccn12)c1ccccc1,2.3% (inactive)
18,CCOc1ccc(N(CC(=O)OC)S(=O)(=O)c2ccc(OC)c(OC)c2)cc1,2.44% (inactive)
19,CCCCSc1nc(CCC)cc(=O)[nH]1,6.04% (inactive)
20,O=C(CN1CCN(Cc2ccccc2F)C1=O)NCc1cccnc1,3.14% (inactive)

row,SMILES,RAM network inhibition
1,COc1ccc(OC)c(C(=O)c2ccc(C(=O)O)cc2)c1,0.12% (inactive)
2,Cc1ccc(C)n1-n1c(C)nc2sc(-c3ccccc3)cc2c1=O,9.68% (inactive)
3,CCn1c(C(=O)N2CCC(C(=O)N3CCN(c4ccccn4)CC3)CC2)cc2sccc21,1.16% (inactive)
4,C=CCSc1nc(N)c2c(C)c(C)sc2n1,8.79% (inactive)
5,COc1ccc(OCCSc2nc3ccccc3n2CC(=O)O)cc1,4.44% (inactive)
6,Cc1nnc(SCC(=O)NCc2ccccc2)s1,4.69% (inactive)
7,Clc1ccc(SCCCCn2ccnc2)cc1,-0.38% (inactive)
8,CC1(C)Oc2ccc3ccc(=O)oc3c2C(N2CCCCC2)C1O (stereo not given),2.29% (inactive)
9,CSCCC(N=CC1=C(O)CC(C)(C)CC1=O)C(=O)O (stereo not given),4.91% (inactive)
10,COc1ccc(C)cc1NC(=O)C1CCN(S(=O)(=O)c2cccc3cccnc23)CC1,4.45% (inactive)
11,CCOc1ccc(-c2nnc(SCC(=O)N3CCN(c4ccccc4)CC3)o2)cc1,3.72% (inactive)
12,CCCOc1ccc2ccccc2c1/C=N/n1cnnc1,-1.74% (inactive)
13,O=C(Cn1cc2c(n1)CCCCC2)N1CCc2ccccc21,1.83% (inactive)
14,CCn1cc(C(=O)N2CCOCC2)c(=O)c2cc(S(=O)(=O)N(C)C3CCCCC3)ccc21,2.09% (inactive)
15,COCCn1c(SCC(=O)Nc2ccc3c(c2)OCCO3)nc2c(c1=O)SC(C)C2 (stereo not given),-0.11% (inactive)
16,CC(C)CCN(C)C1CCN(S(=O)(=O)c2ccc(F)cc2)CC1,4.65% (inactive)
17,COc1ccccc1-n1c(=O)[nH]c2c(C(N)=O)nc(-c3cccnc3)nc21,4.37% (inactive)
18,Cn1c(/C=N/n2cnnc2)nc2ccccc21,5.84% (inactive)
19,CN1CCN(CCCNC(=O)Cn2ncc3c4ccccc4n(C)c3c2=O)CC1,4.04% (inactive)
20,CCOc1ccc(N(CC(=O)NCc2ccco2)S(=O)(=O)c2ccc(OC)c(OC)c2)cc1,2.74% (inactive)
